A selection: hits, their analogues and other compounds. The true share with any hit is near 11%.
USP30 inh: inhibitors of human USP30 deubiquitinase. inhibition, % at 25 µM. Q70CQ3. 47,000 compounds, 5.3% hits. purified USP30, Ub-rhodamine cleavage fluorescence
USP17 inh: human USP17-like deubiquitinase inhibition; purified USP17, Ub-rhodamine cleavage fluorescence, 3 h; inhibition, % at 50 µM; 47,000 compounds, 6.5% hits
Target sequence (A8MUK1 whole entry, looked up): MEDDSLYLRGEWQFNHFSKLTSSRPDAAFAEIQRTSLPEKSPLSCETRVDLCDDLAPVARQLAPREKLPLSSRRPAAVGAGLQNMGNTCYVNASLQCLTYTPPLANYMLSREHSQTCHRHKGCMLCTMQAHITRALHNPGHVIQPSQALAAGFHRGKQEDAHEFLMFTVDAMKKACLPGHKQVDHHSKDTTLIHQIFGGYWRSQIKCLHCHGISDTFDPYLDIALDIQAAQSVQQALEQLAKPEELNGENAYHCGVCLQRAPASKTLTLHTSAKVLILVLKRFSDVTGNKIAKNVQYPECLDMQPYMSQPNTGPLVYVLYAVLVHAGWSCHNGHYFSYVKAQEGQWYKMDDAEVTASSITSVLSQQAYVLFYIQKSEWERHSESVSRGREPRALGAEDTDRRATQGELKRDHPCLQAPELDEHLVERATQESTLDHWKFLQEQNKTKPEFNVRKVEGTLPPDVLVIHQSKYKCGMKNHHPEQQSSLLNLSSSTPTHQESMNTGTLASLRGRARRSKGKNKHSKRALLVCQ
USP28 inh: human USP28 deubiquitinase inhibition. Q96RU2. purified USP28, Ub-rhodamine cleavage fluorescence, 30 min. inhibition, % at 25 µM. 47,000 compounds, 3% hits. AID 1645857
Numbers without * were called inactive; i = inactive; x = no result shown. Cut-off read from the data, not from the text of the source: active = inhibition above about 30%; inactive = the rest.

SMILES	USP30 inh	USP17 inh	USP28 inh
COc1ccc(NC(=O)CSc2nnc(NC(=O)c3ccccc3OC)s2)c([N+](=O)[O-])c1	-51	-25	-13
CC(=O)Nc1ccc(S(=O)(=O)N2CCC([C@@H]3NC(=O)N[C@H]4OCC[C@H]43)CC2)cc1	11	4	0
CC(=O)N1CCc2cc(S(=O)(=O)NCC(=O)NCc3ccc(Cl)cc3)ccc21	11	x	14
c1ccc(CCNc2nn3c(-c4cccnc4)cnc3s2)nc1	23	5	13
O=C(NCc1cccc(Cl)c1)c1ccc2c(c1)SC1=NS(=O)(=O)CCN12	-8	4	5
COc1ccc(NC(=O)Cn2c(=O)n(-c3ccc(CC(=O)NCC4CCCO4)cc3)c(=O)c3ccccc32)cc1 (configuration not stated)	-235	-38	-60
CC(C)=CC(O)C1=CC(O)C2OC2C1=O (configuration not stated)	-2	2	-4
O=C(c1cccc(N2C(=O)CCS2(=O)=O)c1)N1CCN(Cc2ccccc2)CC1	-29	-10	-20
COc1cc(CC(=O)OCC(=O)c2c(C)[nH]c3ccccc23)cc(OC)c1OC	-1	-2	9
NC(=O)c1sc(N2CCCCC2)nc1N	i	-164	-132
COc1ccc(C(=O)C2CC(=O)Nc3c2c(C)nn3-c2ccc(Br)cc2)cc1 (configuration not stated)	23	58*	10
O=C(Cc1cc(-c2ccc(F)cc2)on1)NCc1ccc(Cl)cc1	-4	0	-6
COc1ccccc1C(=O)N1CC(=O)N(Cc2cccc(F)c2)CC(O)C1 (configuration not stated)	30	7	2
O=C(Nc1ccc2c(c1)CCC2)c1cc2ccccc2s1	28	8	33*
Cc1ccc(NC(=O)C(C)Nc2nc(Nc3ccccc3)nc(Nc3ccccc3)n2)cc1 (configuration not stated)	45*	20	7
CCN1CCN(c2ccc(NC(=O)c3ccc(OC)cc3)cn2)C1=O	9	22	45*
O=C(C1CCCN(S(=O)(=O)N2CCCCC2)C1)N1CCN(c2ncccn2)CC1 (configuration not stated)	-30	-18	-10
Nc1cc(CCC2CN(S(=O)(=O)c3cccnc3)CCO2)ccn1 (configuration not stated)	-13	-9	0
Cc1nc(SCC(=O)Nc2ccc(C)c(C)c2)c2oc3ccccc3c2n1	12	36*	6
O=c1[nH]c(C2CCN(S(=O)(=O)c3cccc4ccccc34)CC2)nc2c1nnn2Cc1ccccc1Cl	31*	2	33*
O=C(Cn1ccc2ccn(Cc3ccccc3)c2c1=O)Nc1ccccc1Cl	10	33*	8
CN(C)CCN1[C@H]2CCN(C(=O)c3ccc[nH]3)CC[C@@H]2Oc2ccccc2S1(=O)=O	-15	-17	-6
O=C1C(O)=C(c2ccccc2)C2CCCN12 (configuration not stated)	32*	-26	-8
CC(O)CN(CC(C)O)c1ncnc2c1sc1nc(-c3ccco3)c3c(c12)CC(C)(C)OC3 (configuration not stated)	-76	-29	-5
COc1ccc(NC(=O)CCCc2c[nH]c3ccccc23)cc1-n1cnnn1	-35	-10	-13
SMILES	USP30 inh	USP17 inh	USP28 inh
CCc1cc2c(=O)[nH]c(Cc3ccc(OC)cc3)nc2s1	40*	58*	11
O=c1c2cnc3nc(-c4cccnc4)nn3c2ccn1CCc1ccccc1	19	51*	8
Cc1nccc(C2CN(C(=O)CCn3cnc4ccccc43)CCO2)n1 (configuration not stated)	16	5	5
Cc1cc(NC(=O)c2ccc3c(=O)n4c(nc3c2)CCCCC4)no1	31*	23	25
Fc1ccc(CNc2nn3c(-c4cccnc4)cnc3s2)cc1	2	25	12
CCOc1ccc(NC(=O)Cn2cnc(S(=O)(=O)N3CCc4ccccc43)c2)cc1	11	80*	48*
c1cc(N2CCOCC2)ncc1-c1noc(CN2CCCC2)n1	0	-8	-13
Cn1c(=O)c(C(=O)NCc2ccc(F)cc2)nc2ccccc21	x	-9	x
CN(C)S(=O)(=O)c1ccc(C(=O)Nc2cccc(C(=O)N3CCOCC3)c2)cc1	-16	x	-15
Cc1c(Cl)cccc1NC(=O)Cn1cc(C(=O)C2CC2)c2ccccc21	1	0	-5
O=C(C1CCC1)N1C[C@H]2C[C@H]3[C@](C1)(CN(Cc1ccc(Cl)cc1)S3(=O)=O)O2	12	0	10
Cc1cc(=O)oc2cc(NC(=O)c3ccc4c(=O)n5c(nc4c3)CCCC5)ccc12	-3	4	5
O=C(CN1CCN(c2ccccc2F)CC1)c1ccc2c(c1)OCCO2	-27	-7	9
O=S(=O)(NC1CC1)c1ccc(S(=O)(=O)N2CCCC3(CCCCC3)C2)cc1	41*	x	4
CCOC(=O)C(Cc1ccccc1)NC(=O)Cn1nnc(-c2ccccc2)n1 (configuration not stated)	35*	27	15
CC(=O)OC(C(=O)Nc1sc2c(c1C#N)CCCC2)c1ccccc1 (configuration not stated)	12	5	18
O=S(=O)(c1ccccc1Cl)N1C[C@@H]2c3nccn3-c3ccccc3[C@@H]2C1	-16	-5	-8
O=C(NCCCS(=O)(=O)N1CCN(c2ncccn2)CC1)c1ccc(F)c(F)c1	-6	x	-7
COc1ccc(N(C)S(=O)(=O)c2ccc(Cl)c(C(=O)Nc3cccc(C(C)=O)c3)c2)cc1	-42	-17	28
CCc1ccccc1NC(=O)CN1C(=O)CSc2ncccc21	-62	-27	-8
Nc1ncnc(SCc2ccc(Cl)cc2)n1	23	54*	4
COc1cc(C2CCN(C(=O)Nc3ccc(C)cc3)CC2)on1	1	x	-1
COc1ccccc1CNC(=O)CN1C(=O)[C@H]2CCCN2c2ncccc21	-49	-5	-5
Cc1ccccc1NC(=O)c1ccc(N2CCCCC2)nn1	70*	47*	-3
O=C(Nc1ccc2c(c1)OCO2)C1CCN(C(=O)c2ccc3n[nH]nc3c2)CC1	-13	26	45*
COc1ccc(CCNC(=O)CSc2nnc(CNC(=O)COc3ccc(Cl)cc3)o2)cc1OC	34*	46*	25
O=C(CN1C(c2ccccc2)=CC(c2ccccc2)n2nnnc21)NC1CC1 (configuration not stated)	-6	-10	-8
CC(=O)c1cccc(NC(=O)c2ccc(N3CCCCC3)nn2)c1	57*	49*	18
CC(=O)c1cccc(NC(=O)COC(=O)c2ccc3ccccc3n2)c1	-249	-82	-49

High-throughput results as filed in PubChem BioAssay.
